Experiment [1] has as its target Nuclear receptor coactivator 3 (Homo sapiens) (UniProt Q9Y6Q9). The experiment can be described thus: NCOA3 GAL4-fusion reporter inhibition – cell-based, luminescence, quadruplicate, confirmation (AID 588792;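 active = mean inhibition over 43.08%, the solvent-only control mean plus 3 SD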;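 also: 0% = DMSO treated cells and 100% = gossypol at 36 µM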). Particulars: HEK293 GAL4-SRC3 luciferase reporter, at 3.6 µM, active compounds read high. Background: Reporter assays use an easily measured gene product as a stand-in for the process of interest.

Experiment [2] has as its system transactivating tegument protein VP16 (Human herpesvirus 1), Gal4-VP16 luciferase reporter. The experiment can be described thus: repression of VP16-driven luciferase reporter – cell-based, luminescence, high throughput, counter-screen for SRC3 inhibitor project (AID 588794; in the data active = inhibition above about 30%). Conditions: mammalian cells, at 3.6 µM, active compounds read high.
In experiment [3] the target is Nuclear receptor coactivator 1 (Homo sapiens) (UniProt Q15788). As to the kind of experiment: NCOA1 GAL4-fusion reporter inhibition – cell-based, luminescence, quadruplicate, confirmation (AID 588820;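 active = mean inhibition above 46.68%, the untreated control wells mean plus 3 SD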;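 also: 0% = DMSO wells and 100% = gossypol 36 µM treated wells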). Particulars: HEK293 GAL4-SRC1 luciferase reporter, at 3.6 µM, active compounds read high.
Experiment [4] is described as follows: repression of VP16-driven luciferase reporter – cell-based, luminescence, high throughput, counter-screen for SRC1 inhibitor project (AID 588824; in the data active = inhibition above about 25%). Particulars: cell-based VP16 transactivation luciferase luminescence; at 3.6 µM; active compounds read high.
Experiment [5] in a line: StAR promoter reporter inhibitors, counter-screen for LRH-1 inverse agonist project, cell-based, luminescence, high throughput (AID 651611). Conditions: StAR promoter luciferase reporter counterscreen, at 3.6 µM, active compounds read high.
The target in experiment [6] is Nuclear receptor subfamily 5 group A member 2 (Homo sapiens) (UniProt O00482). The experiment can be described thus: NR5A2 activity suppression in reporter cells – cell-based, luminescence, confirmation (AID 651613; in the data active = inhibition above about 42%;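 also: HEK293T cells co-transfected with LRH-1 and StAR promoter luciferase reporter; 0% = vehicle wells and 100% = parental cells lacking receptor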). Particulars: cell-based LRH-1 luciferase reporter, inverse agonism; at 3.6 µM; active compounds read high.
Experiment [7] concerns the target Steroidogenic factor 1 (Homo sapiens) (UniProt Q13285). The experiment can be described thus: inverse agonism at SF1 nuclear receptor – cell-based, luminescence, high throughput, counter-screen for LRH-1 inverse agonist project (AID 651614; in the data active = inhibition above about 44%;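 also: cells cotransfected with StAR promoter reporter and SF1 expression vector; 0% = vehicle on cells with receptor and 100% = vehicle on cells lacking receptor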). Particulars: cell-based SF1 luciferase reporter, at 3.6 µM, active compounds read high. A general note: Counterscreens check selectivity or assay interference.

A short description of experiment [8]: compounds suppressing VP16-driven luciferase signal – cell-based, luminescence, high throughput, counter-screen for LRH-1 inverse agonist project (AID 651615; in the data active = inhibition above about 33%). Conditions: Gal4-VP16 luciferase reporter cells, at 3.6 µM, active compounds read high.

SMILES strings stand for the structures. A number with no mark means an inactive call. The source made the active and inactive calls. Rule as the data show it, unless noted: active = inhibition above about 28%; inactive = the rest.

Sequence of Nuclear receptor subfamily 5 group A member 2 (Homo sapiens) (O00482 whole entry, looked up): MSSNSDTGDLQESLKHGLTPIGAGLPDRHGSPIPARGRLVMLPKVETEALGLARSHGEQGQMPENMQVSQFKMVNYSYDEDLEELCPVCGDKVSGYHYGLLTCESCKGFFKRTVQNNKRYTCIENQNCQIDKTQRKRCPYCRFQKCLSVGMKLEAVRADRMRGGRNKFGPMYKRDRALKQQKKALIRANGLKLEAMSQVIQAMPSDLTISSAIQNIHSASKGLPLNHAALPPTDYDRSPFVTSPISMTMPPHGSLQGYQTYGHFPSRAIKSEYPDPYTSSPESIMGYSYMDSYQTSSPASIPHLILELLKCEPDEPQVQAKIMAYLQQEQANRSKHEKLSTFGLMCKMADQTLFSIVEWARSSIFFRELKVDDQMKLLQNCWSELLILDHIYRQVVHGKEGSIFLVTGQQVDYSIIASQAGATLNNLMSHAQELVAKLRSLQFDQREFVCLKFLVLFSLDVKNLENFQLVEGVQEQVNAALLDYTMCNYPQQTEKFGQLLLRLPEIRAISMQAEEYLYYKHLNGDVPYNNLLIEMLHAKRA
Sequence of Nuclear receptor coactivator 3 (Homo sapiens) (Q9Y6Q9 whole entry, looked up, the tested form may be a part): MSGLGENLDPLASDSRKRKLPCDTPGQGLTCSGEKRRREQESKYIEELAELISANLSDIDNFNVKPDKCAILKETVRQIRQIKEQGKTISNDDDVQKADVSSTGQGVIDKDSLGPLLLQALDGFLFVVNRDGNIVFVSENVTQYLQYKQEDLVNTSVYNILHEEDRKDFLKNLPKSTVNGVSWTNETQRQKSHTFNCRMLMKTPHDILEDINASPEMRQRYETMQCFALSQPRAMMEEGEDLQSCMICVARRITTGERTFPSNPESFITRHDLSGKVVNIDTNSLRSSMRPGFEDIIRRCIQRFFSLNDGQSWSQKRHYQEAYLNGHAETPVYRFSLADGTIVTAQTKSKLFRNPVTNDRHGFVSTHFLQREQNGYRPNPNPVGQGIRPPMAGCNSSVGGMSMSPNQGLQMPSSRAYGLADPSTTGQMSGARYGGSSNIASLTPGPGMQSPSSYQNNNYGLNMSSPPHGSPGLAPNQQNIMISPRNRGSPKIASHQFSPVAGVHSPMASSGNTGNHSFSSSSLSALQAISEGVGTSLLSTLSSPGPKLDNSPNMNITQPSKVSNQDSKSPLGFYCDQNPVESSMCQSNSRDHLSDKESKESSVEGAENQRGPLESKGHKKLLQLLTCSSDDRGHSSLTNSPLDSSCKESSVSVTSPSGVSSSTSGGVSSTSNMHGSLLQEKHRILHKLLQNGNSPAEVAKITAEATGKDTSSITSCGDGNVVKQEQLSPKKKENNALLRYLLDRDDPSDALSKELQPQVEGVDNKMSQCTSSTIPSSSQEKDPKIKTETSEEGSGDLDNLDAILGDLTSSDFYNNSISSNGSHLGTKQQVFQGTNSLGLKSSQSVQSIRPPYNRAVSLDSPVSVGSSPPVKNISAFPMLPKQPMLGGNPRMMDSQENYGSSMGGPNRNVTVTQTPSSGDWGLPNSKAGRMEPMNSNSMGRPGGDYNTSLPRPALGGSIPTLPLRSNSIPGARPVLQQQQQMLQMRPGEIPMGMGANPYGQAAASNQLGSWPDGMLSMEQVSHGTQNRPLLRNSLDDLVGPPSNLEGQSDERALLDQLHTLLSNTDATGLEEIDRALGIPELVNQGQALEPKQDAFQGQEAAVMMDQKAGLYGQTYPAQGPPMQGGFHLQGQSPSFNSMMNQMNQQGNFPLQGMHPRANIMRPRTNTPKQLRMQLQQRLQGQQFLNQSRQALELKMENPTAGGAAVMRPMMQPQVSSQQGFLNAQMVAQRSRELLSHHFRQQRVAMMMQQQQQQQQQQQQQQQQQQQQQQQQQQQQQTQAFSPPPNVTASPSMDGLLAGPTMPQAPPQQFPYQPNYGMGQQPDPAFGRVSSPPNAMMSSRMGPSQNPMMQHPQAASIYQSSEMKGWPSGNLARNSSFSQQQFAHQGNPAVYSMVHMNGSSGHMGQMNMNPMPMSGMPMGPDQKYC
Sequence of Nuclear receptor coactivator 1 (Homo sapiens) (Q15788 whole entry, looked up, the tested form may be a part): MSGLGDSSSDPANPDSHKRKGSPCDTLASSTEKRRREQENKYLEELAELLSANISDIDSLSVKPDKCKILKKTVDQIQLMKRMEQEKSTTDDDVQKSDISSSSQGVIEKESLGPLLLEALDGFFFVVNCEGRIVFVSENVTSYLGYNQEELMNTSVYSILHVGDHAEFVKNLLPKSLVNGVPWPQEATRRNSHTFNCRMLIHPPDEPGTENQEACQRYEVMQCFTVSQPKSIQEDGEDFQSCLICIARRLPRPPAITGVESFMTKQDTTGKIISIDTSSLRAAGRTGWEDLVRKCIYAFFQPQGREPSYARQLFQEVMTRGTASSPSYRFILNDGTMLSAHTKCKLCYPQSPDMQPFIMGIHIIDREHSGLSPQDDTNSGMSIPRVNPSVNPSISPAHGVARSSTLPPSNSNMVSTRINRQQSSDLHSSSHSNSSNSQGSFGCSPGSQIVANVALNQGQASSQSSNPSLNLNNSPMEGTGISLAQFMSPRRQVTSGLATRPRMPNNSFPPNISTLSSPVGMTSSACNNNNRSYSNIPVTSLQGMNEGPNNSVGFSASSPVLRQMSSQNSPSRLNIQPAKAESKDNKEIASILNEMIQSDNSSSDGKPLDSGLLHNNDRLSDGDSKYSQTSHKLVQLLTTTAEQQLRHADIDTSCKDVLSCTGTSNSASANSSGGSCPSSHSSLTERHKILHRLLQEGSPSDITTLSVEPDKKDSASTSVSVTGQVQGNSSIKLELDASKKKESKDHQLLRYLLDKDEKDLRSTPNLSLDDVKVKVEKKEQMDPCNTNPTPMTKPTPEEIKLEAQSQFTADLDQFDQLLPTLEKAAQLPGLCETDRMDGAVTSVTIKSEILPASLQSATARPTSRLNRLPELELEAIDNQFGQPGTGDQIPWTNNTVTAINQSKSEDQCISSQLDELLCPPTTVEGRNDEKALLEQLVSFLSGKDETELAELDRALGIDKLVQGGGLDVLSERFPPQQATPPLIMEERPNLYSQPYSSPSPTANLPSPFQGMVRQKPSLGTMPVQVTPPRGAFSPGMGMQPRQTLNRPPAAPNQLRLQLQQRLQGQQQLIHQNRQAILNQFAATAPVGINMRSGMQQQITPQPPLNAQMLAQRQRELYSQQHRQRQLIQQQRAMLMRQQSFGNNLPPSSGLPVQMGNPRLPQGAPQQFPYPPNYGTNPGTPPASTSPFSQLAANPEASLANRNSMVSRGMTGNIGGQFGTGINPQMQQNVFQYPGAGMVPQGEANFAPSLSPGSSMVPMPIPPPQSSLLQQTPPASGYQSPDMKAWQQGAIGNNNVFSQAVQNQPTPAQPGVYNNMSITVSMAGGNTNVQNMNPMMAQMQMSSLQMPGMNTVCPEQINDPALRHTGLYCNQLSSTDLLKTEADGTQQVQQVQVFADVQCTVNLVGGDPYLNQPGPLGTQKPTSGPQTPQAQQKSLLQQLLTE
Sequence of Steroidogenic factor 1 (Homo sapiens) (Q13285 whole entry, looked up): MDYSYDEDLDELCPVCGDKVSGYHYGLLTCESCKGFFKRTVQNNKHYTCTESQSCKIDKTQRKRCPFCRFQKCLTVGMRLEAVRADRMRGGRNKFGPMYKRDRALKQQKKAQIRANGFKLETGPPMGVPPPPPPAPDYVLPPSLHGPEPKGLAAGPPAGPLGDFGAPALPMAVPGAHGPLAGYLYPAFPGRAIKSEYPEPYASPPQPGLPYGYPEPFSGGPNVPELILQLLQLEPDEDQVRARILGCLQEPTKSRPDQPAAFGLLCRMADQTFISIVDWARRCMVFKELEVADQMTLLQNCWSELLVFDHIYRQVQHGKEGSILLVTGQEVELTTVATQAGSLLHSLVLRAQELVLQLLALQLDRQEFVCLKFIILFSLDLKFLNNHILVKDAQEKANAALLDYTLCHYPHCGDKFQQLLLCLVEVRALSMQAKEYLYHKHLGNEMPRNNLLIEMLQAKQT

As for `Nc1ncnc2c(C3OC(CO)C(O)C3O)c[nH]c12` (stereo not drawn), the inhibition in experiment [1] was 97.4% (active); in experiment [2] it was 96.5% (active); in experiment [3], 95.7% (active); in experiment [4], 96% (active); in experiment [5] it was 95.6% (active); in experiment [6] it was 111% (active). Also, the inhibition in experiment [7] was 98.2% (active); in experiment [8] it was 97.7% (active).

`CC(=NNC(=S)N1CCN(C2CCCCCC2)CC1)c1ccccn1`: the inhibition in experiment [1] is 50% (active); in experiment [2] it was 83.7% (active); in experiment [3], 66.2% (active); in experiment [4], 71% (active); in experiment [5], 81.8% (active); in experiment [6], 98.5% (active). Moreover, the inhibition is 85.4% (active) in experiment [7] and 65.2% (active) in experiment [8].

Consider `Cc1nc2ccc(NC(=O)c3cccs3)cc2c(=O)n1Cc1ccc(Cl)cc1`, for which the inhibition was 4.95% in experiment [1]; 15.8% in experiment [2]; -3.3% in experiment [3]; 23.8% in experiment [4]; 27.4% in experiment [5]; 52.7% (active) in experiment [6]. For the same compound, the figures for the inhibition in experiment [7] and in experiment [8] were 55% (active) and 40.8% (active), respectively.

Take `COc1ccccc1N1CCN(Cc2cc(Br)c(O)c3ncccc23)CC1`: the inhibition is 21.4% in experiment [1]; 3.52% in experiment [2]; -1.06% in experiment [3]; -1.42% in experiment [4]; 23.9% in experiment [5]; 23.9% in experiment [6]. Further, the inhibition is 42.8% (active) in experiment [7] and 21.7% in experiment [8].

Take `CCC(=O)Nc1cccc(C(=O)/C=C/c2cc(Br)ccc2OC)c1`: the inhibition in experiment [1] is 70.8% (active); in experiment [2], 62.1% (active); in experiment [3], 60.6% (active); in experiment [4], 59.4% (active); in experiment [5], 81.2% (active); in experiment [6] it was 105% (active). Also, the inhibition in experiment [7] was 94.1% (active); in experiment [8], 82.9% (active).

With `CC1=NN(c2nc3ccccc3[nH]2)C(=O)C1Cc1ccccc1` (stereo not drawn), the inhibition was 53.5% (active) in experiment [1]; 68% (active) in experiment [2]; 48.1% (active) in experiment [3]; 67.5% (active) in experiment [4]; 70.3% (active) in experiment [5]; 101% (active) in experiment [6]. In addition, the inhibition in experiment [7] is 88.7% (active); in experiment [8], 83.6% (active).

Broadly, the inhibition is the drop in the measured response relative to a control, in per cent.

For the origin of these results see PubChem BioAssay.
